Mtb UGM inh – Mtb UDP-galactopyranose mutase inhibition; P9WIQ1; purified UGM, fluorescence polarization probe displacement; inhibition, % at 10 µM; 320,000 compounds, 0.06% hits; in the data active means inhibition above about 10%, passing the limit was not always enough
Rv3671c inh – inhibits the M. tuberculosis serine protease Rv3671c | P9WHR9 | inhibition, % at 5.96 µM | 320,000 compounds, 0.048% hits | AID 2606; in the data active means inhibition above about 38%;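 further: extracellular domain of Rv3671c used as enzyme; 0% = enzyme with DMSO and 100% = no enzyme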
Target sequence (P9WHR9 whole entry, looked up, the tested form may be a part): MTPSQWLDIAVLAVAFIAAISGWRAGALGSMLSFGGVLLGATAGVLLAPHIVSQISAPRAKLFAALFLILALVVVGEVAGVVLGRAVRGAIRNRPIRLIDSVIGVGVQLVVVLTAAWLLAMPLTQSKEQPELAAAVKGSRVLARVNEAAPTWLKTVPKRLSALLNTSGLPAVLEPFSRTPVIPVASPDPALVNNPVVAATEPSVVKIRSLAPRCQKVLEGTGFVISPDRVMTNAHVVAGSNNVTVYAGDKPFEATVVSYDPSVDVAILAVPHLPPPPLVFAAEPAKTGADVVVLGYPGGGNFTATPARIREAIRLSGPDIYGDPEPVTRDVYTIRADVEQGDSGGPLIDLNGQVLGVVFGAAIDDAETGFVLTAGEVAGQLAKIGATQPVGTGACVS
FBA Mtb inh – inhibits M. tuberculosis FBA enzyme | AID 588726 | 360,000 compounds, 2.3% hits | inhibition, % at 1 µM | purified M. tuberculosis FBA, fluorescence read-out | P9WQA3; in the data active means inhibition above about 27%;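 further: 0% = vehicle and 100% = reference inhibitor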
GDH-TPI counter – GDH-TPI coupled enzyme inhibition counter-screen. GDH-TPI coupled enzyme counterscreen, NADH absorbance. inhibition, % at 4.8 µM. 360,000 compounds, 1.2% hits. AID 588335; in the data active means inhibition above about 30%;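 further: 0% = DMSO wells and 100% = wells lacking the enzyme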
Numbers without * were called inactive; . = no result shown; + = active, no number. Hits are enriched below; roughly 3.5% of the tested compounds scored in any of these assays.

SMILES	Mtb UGM inh	Rv3671c inh	FBA Mtb inh	GDH-TPI counter
CCOC(=O)/C(=N\Nc1ccccc1)P(=O)(c1ccccc1)c1ccccc1	0	6	2	51*
CCC1CCC2(CC1)NC(=O)N(CC(=O)Nc1ccc(OC)c(Cl)c1)C2=O (stereo unspecified)	-2	-1	-2	-5
CC12CCC(=O)N1C(C(=O)NNC(=O)COc1ccc(Br)cc1)CS2 (stereo unspecified)	-2	-2	2	-7
Cc1cc(C)n2nc(SCc3ccccc3F)nc2n1	-2	-14	+	-4
CNC(=O)C[C@H]1C(=O)N(c2ccccc2)C[C@@H]1C	.	.	0	3
O=C(Nc1ccc2oc(-c3ccccc3)nc2c1)C1CCCO1 (stereo unspecified)	1	4	+	12
c1ccc(-c2ccc(-c3ccccn3)s2)nc1	2	-3	+	29
O=C(/C=C/c1ccco1)NC(=S)Nc1cccc(-c2nc3ccccc3s2)c1	1	-48	0	38*
CCn1cc(C(C)NC(=O)Nc2ccccc2C(=O)OC)c(C)n1 (stereo unspecified)	0	-5	23	-4
O=C(COC(=O)C1CCC(=O)N1)Nc1ccccc1Br (stereo unspecified)	1	-13	1	32*
CNc1cncc(-c2ccc(OCCCN(C)C)nc2)n1	.	.	+	14
CCn1c(SCC(=O)Nc2nncs2)nnc1C(C)NC(=O)c1ccccc1Br (stereo unspecified)	-2	1	5	6
COc1ccc(/C=N/NC(=O)c2ccc3ccccc3c2)cc1OS(=O)(=O)c1ccc(NC(C)=O)cc1	0	-267	1	36*
Cc1cc(C)nc(N/N=C/c2ccc(N3CCOCC3)cc2)n1	-1	2	0	35*
CCCn1c(C)nc2c(c1=O)c1nc3ccccc3nc1n2CCC1=CCCCC1	1	4	91*	17
CCN(CC)c1ccc(C=Nc2cccc(S(=O)(=O)N3CCOCC3)c2)c(O)c1	1	-5	-2	61*
Cc1ccsc1/C=N/NC(=O)c1ccccn1	1	1	2	39*
CCc1ccc(NC(=O)CSc2nnnn2C)cc1	0	5	1	8
O=C(Nc1ccc2c(c1)C(=O)NC2=O)c1cccc(Cl)c1	1	-11	13	10
Cc1nc(-c2ccccc2)sc1-c1ccnn1C	0	-2	124*	2
CC1=Nc2ccccc2/C1=C\c1nc(-c2ccccc2)oc1O	3	-24	-22	1
CCC1CCc2c(sc3ncnc(N4CCOCC4)c23)C1 (stereo unspecified)	-2	-8	120*	-3
CCCNC(=O)C1(C)CCCN(Cc2cc(-c3ccccc3)n(C)n2)C1 (stereo unspecified)	.	.	-1	0
CC[C@]1(C(=O)OC)[C@H]2C(=O)N(C)C(=O)[C@H]2[C@H]2CN=C(SCC3CC3)N21	.	.	1	5
Cc1ccc2c(c1)N(Cc1cccc(C#N)c1)C=NS2(=O)=O	0	-1	3	1
SMILES	Mtb UGM inh	Rv3671c inh	FBA Mtb inh	GDH-TPI counter
COc1ccccc1NC(=O)N(Cc1cc2cc(OC)c(OC)cc2[nH]c1=O)CC1CCCO1 (stereo unspecified)	-1	4	19	34*
COc1ccc(Nc2c(-c3ccco3)nc3cccc(C)n23)cc1	0	8	3	-4
O=c1c(O)c(-c2ccccc2)oc2cc(O)cc(O)c12	.	-17	1	28
COc1ccc2cc3c(N)nn(C(=O)c4ccccc4Cl)c3nc2c1	1	-17	-5	36*
CC(=O)/C(N=Nc1ccc(C(=O)O)cc1[N+](=O)[O-])=C(\C)O	1	1	-2	69*
Cc1cc(OC(C)C(=O)NCc2cccnc2)c2c(C)c(C)c(=O)oc2c1 (stereo unspecified)	-1	-3	14	-3
CCN1/C(=C/C(=O)c2ccco2)Sc2ccccc21	-1	-2	3	11
CCCN1CCN(C(=O)C2CCN(S(=O)(=O)c3c(C)noc3/C=C/c3ccc(C)cc3)CC2)CC1	1	-1	-2	32*
COCc1cc(=O)n2[nH]c(C)c(-c3ccc(Cl)cc3)c2n1	.	.	135*	8
COc1ccc2c(C)c(CCC(=O)NCCCN3CCCC3=O)c(=O)oc2c1C	2	-8	116*	22
CCCc1cc(=O)[nH]c(SCC(=O)N(CC)c2c(N)n(Cc3ccccc3)c(=O)[nH]c2=O)n1	3	4	1	-7
NC(=O)C1CCN(C(=O)Cc2ccsc2)CC1	-1	-12	2	3
Cc1cc(=O)oc2cc(NC(=O)CCC(=O)O)ccc12	-1	-3	197*	9
Cc1cc(C)cc(Nc2ccc(C(=O)O)cc2N)c1	0	22	118*	-3
COc1cccc(NC(=O)c2ccccc2N2C(=O)C3C4C=CC(C4)C3C2=O)c1 (stereo unspecified)	-2	-9	0	-2

Bioassay records (PubChem BioAssay)
